HepG2 tox: kills HepG2 cells in TGF-b inhibitor counter-screen | HepG2 CAGA-GFP viability, ATP luminescence, 18 h | Potency, µM (highest dose often 46.1 µM), for inactives: at the highest dose activity change, negative = cytotoxicity, actives largely listed as cytotoxic | actives 0.76% (n = 410,000) | AID 588856
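CellTiter-Glo luminescence gave cytotoxicity after 18 hours at 37 degrees C. The cells were HepG2 CAGA-GFP in 1% FBS DMEM, stimulated with 500 pg/mL TGF-beta after compound addition. %Activity was normalised to no-cell wells (complete cell-killing) and DMSO (no toxicity), and curves were fitted and classified.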
HT1080 IDH1KD tx: toxicity to HT-1080 IDH1 knockdown cells (counter line) | actives 2% (n = 360,000) | HT-1080 IDH1 knockdown viability, ATP luminescence, 48 h | Potency, µM (titrated, usually from 46.1 µM), for inactives: at the top dose activity, negative = toxicity, actives largely listed as cytotoxic;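 further: 0% = DMSO wells and -100% = cell-free medium wells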
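In this qHTS, HT-1080 cells depleted of IDH1 are exposed for 48 h at 37 °C to compound titrations. Toxicity is scored from CellTiter-Glo luminescence, with DMSO as full viability and medium alone as none.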
HT1080-NT tox: kills 2HG-producing HT-1080-NT fibrosarcoma cells. HT-1080-NT fibrosarcoma viability, CellTiter-Glo ATP luminescence, 48 h. actives 1.6% (n = 360,000). Potency, µM (highest dose often 46.1 µM), inactives show at the highest dose activity, negative = less viability, hits mostly cytotoxic. AID 686970;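 further: NT is the 2HG producing partner of a matched IDH1 knockdown line; 0% = DMSO-treated cells and -100% = media-only wells without cells; nearly all actives have a fitted effect of over 55% in size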
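A 48-hour cytotoxicity screen used HT-1080-NT cells plated 2 hours before compound delivery. ATP-based CellTiter-Glo luminescence measured viability, normalized to DMSO and no-cell controls.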
ATXN2 expr inh: inhibitors of ATXN2 expression; HEK-293 ATXN2-luciferase reporter, luminescence, 24 h; Potency, µM (highest dose often 57 µM), for the others: at the highest dose activity change, negative = inhibition, actives largely listed as inhibitors; actives 0.72% (n = 360,000); AID 1745845; further: on the % scale 0 is the no-effect control and ±100 the full control effect; nearly all actives have a fitted effect of over 55% in size
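qHTS (up to 57 uM final) was run with 24 h compound exposure of reporter cells at 37 °C. Each well was multiplexed: SteadyGlo luminescence measured ATXN2-luciferase expression after a fluorogenic Gly-Phe-AFC viability readout (25 uM final).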
S2 tox: viability counter-screen for ATXN expression inhibitors. S2 cells (HEK-293 line with an ATXN2-luciferase reporter) viability, CellTiter-Fluor protease fluorescence, 24 h. Potency, µM (series often up to 56.7 µM), usual class: cytotoxic. actives 0.49% (n = 400,000); further: nearly all actives have a fitted effect of over 40% in size
TGFb inhibitor: inhibitors of TGF-b signaling; HepG2 CAGA-GFP TGF-b/SMAD3 reporter, GFP fluorescence, 18 h; TGF-beta stimulated, 500 pg/mL final; Potency, µM (top dose mostly 46.1 µM), inactives show at the top dose activity, negative = inhibition, hits mostly inhibitors; actives 1.2% (n = 410,000); further: on the % scale 0 is the no-effect control and ±100 the full control effect; nearly all actives have a fitted effect of over 65% in size
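Inhibition was scored as loss of TGF-beta-induced (500 pg/mL final, 18 hours, 37 degrees C) GFP in HEPG2 cells carrying a CAGA-GFP reporter, in DMEM with 1% FBS. Well GFP was summed per cell; Activity was normalised to unstimulated and stimulated DMSO wells, then concentration-response fitting.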
Starred values were filed as active, the others as inactive; i = inactive; ? = inconclusive; · = no result given; ! = not confirmed by another sample; [ ] = another dose, or the depositor's remark. Hits are enriched below; roughly 3.8% of the tested compounds scored in any of these assays. The call rests on the fitted dose curve; in most records, active means well fitted curve in the direction sought with a large enough effect; inconclusive means small, poorly fitted or top-dose-only effect, or another doubt; inactive means no such curve, though single readings can be large; an effect the other way counts as inactive or inconclusive. Potency means the concentration at half of the fitted maximal effect.

SMILES	HepG2 tox	HT1080 IDH1KD tx	HT1080-NT tox	ATXN2 expr inh	S2 tox	TGFb inhibitor
Cc1ccc(/C=C/c2onc(C)c2S(=O)(=O)N2CCC(C(=O)NCc3ccc(OC(C)C)cc3)CC2)cc1	9%	·	·	·	·	-12%
Cc1nc2nc(CNC(=O)OC(C)(C)C)nn2c(C)c1CCC(=O)NCc1ccccc1Cl	1%	·	·	5%	i	19%
CCc1ccc(OCC(O)CN2CCC(CN3C(=O)c4cccc5cccc(c45)C3=O)CC2)cc1 (configuration not stated)	-8%	8%	-1%	25µM*	·	-14%
O=C(COc1ccc(/C=N/NC(=O)c2cc3ccccc3o2)cc1Cl)Nc1ccccc1	-69%	?	?	10µM*	8.9µM*	2µM*
COc1ccc(NC(=O)Nc2nc3c(s2)CCCC3)cc1	-7%	11%	5%	51%	?	0%
CCCCn1nnnc1C(c1cc2ccccc2o1)N1CCN(c2cc(C)nc3ccccc23)CC1 (configuration not stated)	·	?	18µM*	?	4.5µM*	·
Cc1cc(C)c2sc(N(CCCN(C)C)C(=O)c3ccc(S(=O)(=O)N4CCCc5ccccc54)cc3)nc2c1	-122%	?	18µM*	?	28µM*	?
OC(c1ccc(Cl)c(F)c1)c1ncc(-c2ccccc2F)[nH]1 (configuration not stated)	-29%	?	?	2%	i	4%
COc1ccc(CC(=O)Nc2nnc3n2CCS3)cc1	-13%	·	·	8%	i	9%
CCOC(=O)c1nc(NNC(=O)c2ccc([N+](=O)[O-])cc2)sc1C	-55%	7.3µM*	?	?	?	?
COCCn1c(SCC(=O)Nc2ccc(NC(=O)c3ccco3)c(OC)c2)nc2ccccc2c1=O	9%	?	?	-18%	i	0%
Cc1cnc(C)c(Nc2nc(C(N)Cc3ccc(Cl)cc3)cs2)n1 (configuration not stated)	-106%	23µM*	18µM*	?	i	18µM*
CN1CCN(S(=O)(=O)c2ccc(NC(=O)Nc3cccc(Cl)c3)cc2)CC1	-12%	18µM*	21µM*	7%	i	?
CCOC(=O)N1CCC(=C2c3ccc(Cl)cc3CCc3cccnc32)CC1	-22%	?	?	14µM*!	?	-27%
COc1ccc(CC(N)c2csc(Nc3ncccn3)n2)cc1 (configuration not stated)	-7%	?	-30%	0%	?	-27%
Cc1c(Cl)cccc1-n1ncc(C(=O)NC2CCCCC2)c1C1CCN(C(=O)OC(C)(C)C)CC1	-12%	·	·	11%	i	-8%
O=C(CN1C(=O)/C(=C/c2ccc(C(F)(F)F)cc2)Sc2ccccc21)NCCCN1CCOCC1	-53%	?	?	-20%	i	?
Cc1[nH]n(-c2ccc([N+](=O)[O-])cc2)c(=O)c1C=NCCN1CCN(C(=O)c2ccc(F)cc2)CC1	-2%	3%	2%	4%	i	22%
COc1ccc(-c2noc(CSCC(=O)Nc3ccc(C)cc3Br)n2)cc1OC	-33%	·	·	·	·	-17%
CC(C)(O)C#Cc1ccc(CN2CCc3nnc(CCNC(=O)c4ccco4)n3CC2)cc1	·	·	·	·	i	·
Cc1cccc(N2CCN(S(=O)(=O)c3ccc4c(c3)C(C(C)C)C(=O)N4)CC2)c1C (configuration not stated)	-57%	·	·	?	i	16µM*
O=C(O)c1cc(O)c2c(c1)[C@@H]([C@H]1c3cc(C(=O)O)cc(O)c3C(=O)c3c(O[C@@H]4O[C@H](CO)[C@@H](O)[C@H](O)[C@H]4O)cccc31)c1cccc(O[C@@H]3O[C@H](CO)[C@@H](O)[C@H](O)[C@H]3O)c1C2=O	-27%	-25%	-23%	-2%	i	14µM*
O=Cc1ccc(/C=C2\C=Cc3ccccc32)cc1	-62%	·	·	·	·	3.5µM*
Oc1ccc(C[C@H]2CN([C@@H](Cc3ccccc3)CN3CCC[C@@H]3CN3C(=S)NC[C@@H]3Cc3ccccc3)C(=S)N2CC2CCCCC2)cc1	-33%	?	23µM*	0%	?	13µM*
c1nc(SSc2ncnc3nc[nH]c23)c2[nH]cnc2n1	-65%	1.3µM*	2.3µM*	-6%	i	0%
SMILES	HepG2 tox	HT1080 IDH1KD tx	HT1080-NT tox	ATXN2 expr inh	S2 tox	TGFb inhibitor
CNC(=O)[C@@H]1C[C@H](NC2CCCCCCC2)CN1Cc1cccc(OC)c1OC	·	·	·	·	i	·
COc1ccc(NC(=O)C(=O)NCCc2sc(-c3ccc(Cl)cc3)nc2C)cc1	2%	·	·	20%	i	0%
Cc1cc2c3c(c1)C1(C(=O)N3C(C)(C)CC2C)C(C#N)=C(N)OC2=C1C(=O)CC(C)(C)C2 (configuration not stated)	0%	-9%	-6%	-2%	i	6%
CCOc1ccc2nc(N3CCCC(C(=O)NCCCN4CCCCC4)C3)sc2c1 (configuration not stated)	-35%	?	18µM*	-20%	?	-4%
CC(C)(C)c1nnc(NC(=O)C2CCN(c3ncccn3)CC2)s1	-9%	6%	6%	13%	i	-2%
CC(=O)c1ccc(C2CC34CN(Cc5cccc(Cl)c5)S(=O)(=O)C3CC2O4)cc1 (configuration not stated)	2%	·	·	·	·	0%
S=C(Nc1cccc(Cl)c1)N(CCCN1CCCC1)Cc1cccn1Cc1ccc(Cl)cc1	25µM*	18µM*	16µM*	32µM*	28µM*	?
CC(C)N1C/C(=C/c2ccsc2)C(=O)/C(=C/c2ccsc2)C1	-33%	?	?	?	·	7.9µM*
N#CC(C#N)=NNc1ccc(S(=O)(=O)N2CCCCC2)cc1	-44%	-9%	-4%	-13%	?	7.9µM*
Cc1ccc(NC(=O)C2=C(c3ccccc3)S(=O)(=O)CCS2(=O)=O)cc1	7.1µM*	7.3µM*	10µM*	?	11µM*	3.5µM*
CC(=O)Nc1ccc(S[C@@H](CCN2CC[C@H](C(C)(C)C)CCC2=O)c2ccccc2)cc1	-34%	?	-28%	?	32µM*	?
CCn1c(-c2ccccc2F)nc2cc(NC(C)=O)cc(C(=O)N(C)Cc3c(C)nc4ccccn34)c21	·	·	·	·	i	·
O=C(Nc1nc(-c2ccccn2)cs1)c1ccc(Cl)s1	-15%	4.1µM*	?	?	i	?
Cc1ccc(-n2nc(C(C)(C)C)cc2NC(=O)Nc2ccc(OCCN3CCOCC3)c3ccccc23)cc1	·	·	·	17%	i	·
C=C(C)COc1ccc(-c2[nH]ncc2-c2ccccc2)c(O)c1	-98%	?	?	-21%	i	11µM*
CN1C2CCC1/C(=C\c1ccccc1F)C(=O)/C2=C/c1ccccc1F	-27%	12µM*	?	-36%	?	0%
NC(Cc1ccc(F)cc1)c1csc(Nc2ccc(C(=O)c3ccccc3)cc2)n1 (configuration not stated)	13µM*	15µM*	?	?	·	11µM*

Assay outcomes as filed in PubChem BioAssay.
